# About 19,000 (20%) of roughly 96,000 compounds were called active. Only a sample is shown. A number with no mark means an inactive call.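 How the source made its calls: active means blocking of liver enzyme CYP2C9 beyond about 50% at 5 µM (limit read from the data); inactive means the rest.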
# Target: Cytochrome P450 2C9 (Homo sapiens) (UniProt P11712)
# Test: blockers of cytochrome P450 2C9 activity – biochemical, luminescence, ADME assay, primary screen (AID 777)
# Details: CYP2C9 Supersomes, luciferin-H conversion, at 5 µM, active compounds read high
# Cytochrome P450 2C9 (Homo sapiens), sequence (P11712 whole entry, looked up): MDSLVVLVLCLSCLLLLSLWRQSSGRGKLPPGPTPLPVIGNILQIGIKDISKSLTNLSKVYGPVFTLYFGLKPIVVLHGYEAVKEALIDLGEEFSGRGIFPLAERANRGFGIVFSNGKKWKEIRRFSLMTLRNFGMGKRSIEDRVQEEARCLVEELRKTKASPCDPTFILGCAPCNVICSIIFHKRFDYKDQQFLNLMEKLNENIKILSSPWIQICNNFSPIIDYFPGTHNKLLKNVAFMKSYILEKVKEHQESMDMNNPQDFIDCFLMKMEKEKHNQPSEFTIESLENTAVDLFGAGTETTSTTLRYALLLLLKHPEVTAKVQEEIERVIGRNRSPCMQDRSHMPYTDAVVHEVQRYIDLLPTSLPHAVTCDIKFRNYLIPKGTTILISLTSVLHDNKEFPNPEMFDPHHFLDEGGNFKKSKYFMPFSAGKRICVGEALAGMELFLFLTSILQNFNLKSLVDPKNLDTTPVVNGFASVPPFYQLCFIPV
row,Structure (SMILES),inhibition
1,CC1=CC(=O)C=CC1(C)C(Cl)(Cl)Cl (stereo unspecified),-5.7%
2,Cn1c(SCC(=O)C(C)(C)C)nnc1-c1ccccn1,-0.6%
3,CCCc1ccc(OCC(=O)NNC(=S)NC(=O)c2ccco2)cc1,65.8% (active)
4,COCCOCCn1cnc2ccccc21,0%
5,Cn1c(-c2sc3cc(C(F)(F)F)cnc3c2-c2ccccc2)n[nH]c1=S,51.7% (active)
6,Cc1cc(C)n(C(=O)c2ccc(C)c(S(=O)(=O)N3CCOCC3)c2)n1,66.3% (active)
7,CCOC(=O)c1nc(N)sc1C(=O)OCC,4.2%
8,O=C(O)C1CCCN1S(=O)(=O)c1ccc2c(c1)CCC2 (stereo unspecified),-48.8%
9,CO/N=C/c1ccc(N2CCN(C(=O)c3cccc(Cl)c3)CC2)c([N+](=O)[O-])c1,14.4%
10,CN(CCO)Cc1csc2ccc(Br)cc12,-22.8%
11,N#C/C=C\Oc1ccc(Cl)cc1N,-10.4%
12,Cc1ccc(Oc2ccc(N)cc2)cc1,29.2%
13,COc1ccc(-c2noc(CN(C)S(=O)(=O)c3ccc(C)cc3)n2)cc1,18.8%
14,CC(=O)c1cccc(NC(=O)c2ccncc2)c1,68.3% (active)
15,Cc1ccccc1OCC(=O)Nc1ccc(N2CCN(C(=O)C(C)C)CC2)c(Cl)c1,68.8% (active)
16,Cn1c(SCc2c(F)cccc2Cl)nnc1-c1cnccn1,-6%
17,C=CCN(c1ccc(C(N)=O)cc1)S(C)(=O)=O,-10.7%
18,Cc1ccc(S(=O)(=O)NCCN2CCOCC2)cc1C,21.9%
19,O=C(c1ccco1)N1CCN=C1SCc1cccc(Cl)c1,34.4%
20,C=CCN(C(=O)Cn1ncc2c1-c1cc(C)ccc1OC2)c1ccccc1,38.4%
21,CCOc1ccc(C2C(C(=O)O)c3ccccc3C(=O)N2CCN2CCOCC2)cc1 (stereo unspecified),-15.8%
22,CCCC(C(=O)n1nc(C)cc1C)C(NS(=O)(=O)c1ccc(C)cc1)c1ccccc1 (stereo unspecified),-1.9%

row,Structure (SMILES),inhibition
1,CCC(C)(C)n1nnnc1C(c1cccs1)N1CCN(Cc2ccccc2)CC1 (stereo unspecified),43.4%
2,CC1CCCN(C(=O)Cn2c(=O)oc3ccccc32)C1 (stereo unspecified),7.8%
3,O=C(NC1CCCCC1)c1ccc(CNc2c(N3CCOCC3)c(=O)c2=O)cc1,-23.2%
4,Cc1ccccc1NC(=O)C(C)c1ccc(-c2ccccc2)c(F)c1 (stereo unspecified),67.2% (active)
5,O=C(NCC1CCC(C(=O)O)CC1)OCc1ccccc1 (stereo unspecified),-10.5%
6,CN(C)/C=C(\C#N)C(=O)c1cccnc1Oc1cccc(F)c1,12.2%
7,Cc1cccc(NC(=O)c2cc(N3C(=O)CCC3=O)ccc2Cl)n1,20.2%
8,CC(C)OCCCNc1ncnc2c1[nH]c1ccc(F)cc12,29.6%
9,CS(=O)(=O)c1ccc2nc(NC(=O)CN3CCCCCC3)sc2c1,25.1%
10,COC(=O)c1[nH]c2ccc(Br)cc2c1NC(=O)Oc1ccccc1,4.5%
11,COc1ccc(-n2c(SCC(=O)NCc3ccco3)nnc2-c2c[nH]c3ccccc23)cc1,58.8% (active)
12,Cc1nc2cc(-c3ccc(F)cc3)nn2c(N2CCOCC2)c1C,8.9%
13,Cc1ccc(-c2noc(CSc3nnc(-c4cccs4)n3C)n2)cc1,13%
14,CC1CN(C(=O)c2ccc3c(c2)OCO3)OC(c2ccccc2)O1 (stereo unspecified),35%
15,COc1ccc(-c2nc(SCC(=O)N3CCOCC3)n[nH]2)cc1,-9.6%
16,Cn1c(=O)c2cn(-c3cccc4ccccc34)cc2n(C)c1=O,71.3% (active)
17,Cc1[nH]n(-c2cccc(Cl)c2)c(=O)c1-c1ccc(Cl)cc1,-1%
18,COc1ccc(CN2CCn3ncc(C(=O)Nc4ccc(Cl)cc4Cl)c3C2=O)cc1,14.3%
19,COc1cc(Cl)c(S(=O)(=O)N2CCN(Cc3ccc4c(c3)OCO4)CC2)cc1Cl,20.7%
20,O=C(Nc1ccc(NC(=O)c2cccs2)cn1)c1ccco1,23.5%
21,CCCC(=O)N=c1sc2cccc(F)c2n1C,14.7%
22,Cc1ccc(C(=O)NCC2CCCO2)o1 (stereo unspecified),2.8%

row,Structure (SMILES),inhibition
1,COCCNC(=O)COc1ccc(C)c(C)c1,-28.7%
2,COC(=O)C1=C(C)NC2=C(C(=O)c3ccccc32)C1c1ccc(-c2ccc(C(=O)O)cc2)o1 (stereo unspecified),97.3% (active)
3,CCN1C(=O)/C(=C\N2CCOCC2)SC1=S,8.1%
4,CC(C)C(=O)Nc1ccc2c(c1)oc1ccccc12,1.8%
5,Cc1ccc(C(C(=O)NC2CCCC2)N(Cc2ccco2)C(=O)CCC(=O)Nc2ccccn2)cc1 (stereo unspecified),28.7%
6,CCOC(=O)C1=NNC2(c3ccc(Cl)cc3)C(=O)N(c3cc(C)cc(C)c3)C(=O)C12 (stereo unspecified),64.1% (active)
7,CC(C)CCNC(=O)C1CCCN(S(=O)(=O)c2ccc(F)cc2)C1 (stereo unspecified),-10.8%
8,Cc1ccc(SCC(=O)c2sc(-c3ccccc3)nc2C)cc1,83.6% (active)
9,COc1ccc(CC(=O)c2ccc(O)cc2O)cc1OC,53.9% (active)
10,CC1CCCN(C(C(=O)Nc2ccc(C(C)C)cc2)c2ccc3c(c2)OCO3)C1 (stereo unspecified),16.7%
11,Oc1ccccc1CNc1ncc(Br)cc1Br,-39.9%
12,NC(=O)CSc1oc(-c2cccs2)nc1S(=O)(=O)c1ccccc1,30.5%
13,O=C(Nc1ccc(Cl)cc1)N1CCc2[nH]c3ccccc3c2C1,14.2%
14,CSc1nnc(CNC(=O)c2ccccc2)n1-c1ccc(F)cc1,-3.4%
15,CCN(CC)Cc1cc(C(C)=O)ccc1O,-7.4%
16,C=CCn1c(SCCOc2ccc(OC)cc2)nnc1C(NC(=O)c1ccc(OC)cc1)C(C)C (stereo unspecified),58.8% (active)
17,O=C(Cn1nnc(-c2ccc(CN3CCOCC3)cc2)n1)NC1CCCCC1,25.3%
18,COc1ccc(-n2c(SCC(=O)NCc3cccs3)nnc2-c2ccoc2C)cc1,66.1% (active)
19,O=C(O)C1CC=C(Cl)CC1C(=O)NCc1ccccc1 (stereo unspecified),13.8%
20,Cc1ccc(OCC(O)CN2CCN(CC(O)COc3ccc(C)cc3Cl)CC2)c(Cl)c1 (stereo unspecified),-10.1%
21,CC(C)C(NC(=O)c1ccc(Cl)cc1)C(=O)O (stereo unspecified),-5.3%
22,CC(C)C1N=C2c3ccccc3N=C(SCC(=O)c3ccc(O)c(O)c3)N2C1=O (stereo unspecified),51.3% (active)
